# Measured values as given in the supplement of paper PMC3842684.
# Tested on: P. falciparum NF54-pfs16-GFP early (I-III) stage gametocytes
# Test: relative % inhibition of viable gametocyte number; higher = more gametocytocidal
# Settings: 0.5 µM; stage: early (I-III) gametocyte; incubation 72 h
# In short: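 In 384-well poly-D-lysine imaging plates, NF54 pfs16-GFP gametocytes (magnet-isolated, early I/IIa on day 2 or late on day 8; 10% parasitaemia, 0.1% haematocrit) received compound in duplicate at 5 or 0.5 µM. Plates stood 72 h at 37°C in 5% CO2 and 5% O2, then overnight with MitoTracker Red before confocal imaging, where elongated GFP objects with MitoTracker signal above cut-off counted as viable. Relative inhibition was calculated against vehicle and positive-control wells on the same plate.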
row,Structure (SMILES),relative % inhibition
1,OC(Cn1nnc2ccccc21)Cn1c2ccc(Br)cc2c2cc(Br)ccc21 (stereo not drawn),5.28%
2,COc1ccc(CN2CCCC(C(=O)c3ccc(C(F)(F)F)cc3)C2)c(O)c1 (stereo not drawn),-2.13%
3,Cc1ccc(Nc2nc(NCCO)c3ccccc3n2)cc1C,-7.63%
4,COc1ccc(C2=C(c3ccc(OC)cc3)C3(c4ccccc4)C(=O)C2(c2ccccc2)C2C(=O)N(c4ccc(C)cc4)C(=O)C23)cc1 (stereo not drawn),60.3%
5,Nc1ccc(-c2nc3cc(Cc4ccc5[nH]c(-c6ccc(N)cc6)nc5c4)ccc3[nH]2)cc1,14.7%
6,CCOc1cc2c(cc1OCC)C(c1cc(C)c(O)c(C)c1)NCC2 (stereo not drawn),18.2%
7,CCN1CCN(Cc2ccc(NC(=O)c3cc4ccc5cccnc5c4[nH]3)cc2)CC1,21.1%
8,O=C(NCc1ccco1)C1CCN(S(=O)(=O)c2ccc(Br)cc2)CC1,-6.48%
9,O=C(NC1CCN(Cc2ccccc2)CC1)c1cc2nc(-c3ccc(Cl)s3)cc(C(F)(F)F)n2n1,3.66%
10,O=C1C2=C(Nc3ccccc3SC2c2ccccc2)c2ccccc21 (stereo not drawn),-7.59%
11,CC1CCCCN1CCCNC(=O)c1ccc2c(c1)sc1nc(-c3ccc(F)cc3)cn12 (stereo not drawn),21.3%
12,CCN(CC)CCn1c(=N)n(CC(O)c2ccc(Cl)c(Cl)c2)c2ccccc21 (stereo not drawn),32.2%
13,O=C(Nc1ccc(Cl)cc1)N1CCN(c2ccc3nncn3n2)CC1,18%
14,COc1ccc(C2c3ccc4ccccc4c3Oc3ncn(CCCn4ccnc4)c(=N)c32)cc1OC (stereo not drawn),59.1%
15,COc1ccc(-c2cc3c(nn2)-c2ccccc2C3=O)cc1,-10.8%
16,CCN(CC)CCNc1ncnc2c1[nH]c1ccc(Cl)cc12,14.5%
17,COc1ccccc1N1C(=N)SC(=Cc2ccc(OCc3ccccc3F)cc2)C1=O,2.18%
18,Cc1ccccc1OCCSc1nc2ccc(NC(=O)c3cccs3)cc2s1,11.4%
19,Cc1c(C)n(Cc2ccc(F)cc2)c2ccc(C(=O)NCc3ccco3)cc12,19.2%

row,Structure (SMILES),relative % inhibition
1,CCOC(=O)c1c(C)n(-c2ccc(Cl)cc2)c2ccc(OC(=O)C=Cc3ccccc3)cc12,15.8%
2,CCOc1cccc(C(=O)Nc2ccc(-c3nc4ccccc4[nH]3)cc2)c1,35.7%
3,CCOc1ccc(CN2CCN(CC(O)COc3ccc(OCC(O)CN4CCN(Cc5ccc(OCC)cc5)CC4)cc3)CC2)cc1 (stereo not drawn),6.71%
4,O=c1cc(NC2CCN(CCCc3ccccc3)CC2)c2cc(Cl)ccc2o1,10.6%
5,CCCc1c(C)nc2ccccc2c1O,-8.06%
6,COc1cccc(NC(=O)[C@H](C(C)C)n2c(=O)[nH]c3ccccc3c2=O)c1,70.7%
7,Cc1cc(N2CCN(C3CCCC3)CC2)n2c(nc3ccccc32)c1C#N,-10.1%
8,Cc1ccc(OCCCCCCNCCO)c(C)c1,2.04%
9,CN1C=C(c2ccc3ccccc3n2)C(c2c[nH]c3ccccc23)c2ccccc21 (stereo not drawn),16.1%
10,Cc1[nH]c(-c2ccc(F)cc2)cc1C(=O)NC1CCN(Cc2ccccc2)CC1,14.7%
11,COc1ccccc1N1CCN(C(CNS(=O)(=O)c2ccc(Cl)cc2)c2cccnc2)CC1 (stereo not drawn),-2.86%
12,O=C(NCC1Cc2cccc(-c3ccncc3)c2O1)c1csc2c1CCCC2 (stereo not drawn),-5.92%
13,Cn1c(=O)n(C)c2cc(CNCCNc3ccnc4cc(Cl)ccc34)ccc21,86.6%
14,CCC(c1ccccc1)c1nn2c(-c3cccs3)nnc2s1 (stereo not drawn),-3.13%
15,COc1ccc(C=C2SC(Nc3ccc(F)cc3)=NC2=O)c(OC)c1,2.18%
16,COc1ccc(Nc2nc(NN=Cc3ccc(O)cc3)nc(Nc3ccc([N+](=O)[O-])cc3)n2)cc1,-0.568%
17,CN(C)CCCNCc1ccc(-c2ccc(F)c(Cl)c2)o1,32.7%
18,CCOC(=O)c1cnc2c(CC)cccc2c1O,-5.02%
19,Cc1cc(NCCN2CCCCC2)c2ccc3ccccc3c2n1,10.2%
